Assay results from PubChem BioAssay (NCI).
The panel holds about 83,000 compounds, 20% with a hit somewhere; the sample as a whole holds those more often.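 Treatment: one concentration, 48 hours, 96-well format. Scoring: percent growth, with anything below 10 considered active.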 Unmarked numbers belong to inactive results. The source made the active and inactive calls.

These compounds were tested on MDA-MB-468 breast (assay: NCI-60 one-dose screen, 48 h (100 = growth as untreated, 0 = no growth, -100 = all killed)). Conditions: 10 µM unless noted.

Row | Structure (SMILES) | growth
1 | CCCC[N+](CCCC)=c1ccc2nc3c(C)cc(N(CC)CC)cc3sc-2c1 | -45.9% (active)
2 | OC(Cc1cc(CC(O)(C(F)(F)F)C(F)(F)F)nc(CC(O)(C(F)(F)F)C(F)(F)F)c1)(C(F)(F)F)C(F)(F)F | -37% (active)
3 | O=c1[nH]c(=O)c2cc(Cl)cc(Cl)c2[nH]1 | 112%
4 | c1ccc2c(-c3nc(-c4c[nH]c5ncccc45)cs3)c[nH]c2c1 | 108%
